Consider five molecules from PubChem BioAssay (EPA / NIEHS).

Structures are written as SMILES. Results filed as inconclusive are left out. The source holds several records for some structures; these can differ, active in one and inactive in another. Activity calls are given as the source filed them. The calls were made as follows, unless noted: active = hit-call score of the fitted dose curve at least 0.9, where 1 is the maximum; inactive = score below 0.9.

Read-out in assay [1]: Collagen I, COL1A1 (gene 1277)
Put plainly: BSK_MyoF_CollagenI: BioMAP Diversity Plus: MyoF Assay for Collagen I Biomarker Activity (AID 2284238). Particulars: primary human lung fibroblasts. A digest of the protocol: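 Primary human lung fibroblasts (MyoF system) treated 24 h; Collagen I quantified by ELISA and fitted in positive direction against DMSO. Parallel SRB total-protein staining assessed overt cytotoxicity.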

Read-out in assay [2]: Collagen III, COL3A1 (gene 1281)
The assay is described as follows: BSK_MyoF_CollagenIII: BioMAP Diversity Plus: MyoF Assay for Collagen III Biomarker Activity (AID 2284239). Particulars: primary human lung fibroblasts. A digest of the protocol: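 Primary human lung fibroblasts (BioMAP MyoF system) exposed 24 h. Collagen III measured by ELISA; positive-direction fit relative to DMSO.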

Read-out in assay [3]: Interleukin 17F (IL17F), IL17F (gene 112744)
The assay is described as follows: BSK_BT_xIL17F: BioMAP Diversity Plus: BT Assay for Interleukin 17F (IL17F) Biomarker Activity (AID 2284243). The settings on record: primary human B cells with PBMC. A digest of the protocol: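 Human PBMC co-cultured with B cells, compound exposure 24 h; secreted IL-17F quantified by Luminex xMAP, referenced to DMSO control. PBMC viability measured in parallel by Alamar Blue reduction.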

Read-out in assay [4]: Actin alpha 1 (ACTA1), ACTA1 (gene 58)
Put plainly: BSK_MyoF_ACTA1: BioMAP Diversity Plus: MyoF Assay for Actin alpha 1 (ACTA1) Biomarker Activity (AID 2284244). Particulars: primary human lung fibroblasts. The gist of the method: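 alpha-SMA levels read by ELISA against DMSO baseline, 24 h post-dose, in primary human lung fibroblasts. Parallel cultures stained with 0.1% SRB after 10% TCA fixation (560 nm) to flag overt cytotoxicity.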

Read-out in assay [5]: Interleukin 2 (IL2), IL2 (gene 3558)
The assay is described as follows: BSK_BT_xIL2: BioMAP Diversity Plus: BT Assay for Interleukin 2 (IL2) Biomarker Activity (AID 2284245). The settings on record: primary human B cells with PBMC. The gist of the method: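 Secreted IL-2 was read by Luminex xMAP from B cells co-cultured with PBMC (human primary) 24 h post-dosing; activity was analysed as gain of signal relative to DMSO vehicle.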

Read-out in assay [6]: Basic fibroblast growth factor (bFGF), FGF2 (gene 2247)
Put plainly: BSK_MyoF_bFGF: BioMAP Diversity Plus: MyoF Assay for Basic fibroblast growth factor (bFGF) Biomarker Activity (AID 2284246). The settings on record: primary human lung fibroblasts. The gist of the method: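 bFGF was measured by ELISA in primary human lung fibroblasts 24 h after chemical addition. Signal was analysed as positive-direction change relative to DMSO baseline.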

Read-out in assay [7]: Collagen IV, COL4A1 (gene 1282)
The assay is described as follows: BSK_MyoF_CollagenIV: BioMAP Diversity Plus: MyoF Assay for Collagen IV Biomarker Activity (AID 2284247). The settings on record: primary human lung fibroblasts. The gist of the method: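 Collagen IV quantified by ELISA in human lung fibroblast cultures 24 h after chemical treatment, with DMSO as baseline. Parallel SRB staining (0.1% SRB after TCA fixation, 560 nm) flags overt cytotoxicity.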

Read-out in assay [8]: Plasminogen activator inhibitor-1 (PAI1), SERPINE1 (gene 5054)
Put plainly: BSK_MyoF_PAI1: BioMAP Diversity Plus: MyoF Assay for Plasminogen activator inhibitor-1 (PAI1) Biomarker Activity (AID 2284256).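 As to outcome: PAI-1 read 24 h after compound addition.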 Particulars: primary human lung fibroblasts. The gist of the method: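 Primary human lung fibroblasts treated with chemical for 24 h; PAI-1 levels quantified by ELISA relative to DMSO. Cytotoxicity was assessed in parallel cultures by SRB total-protein staining (0.1% SRB after 10% TCA fixation, 560 nm).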

The nature of assay [9]: CCTE_Mundy_HCI_Cortical_NOG_BPCount: CCTE's Neurite Outgrowth Assay in rat cortical cells for Branch Point Count, Mundy Lab (AID 2284237).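 As to AC50: branch points counted about two days after chemical exposure.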 The gist of the method: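 Measured 50.33 h after dosing, this morphology endpoint uses rat primary cortical cultures labelled for betaIII-tubulin. Branch points are quantified by high-content imaging, with DMSO as negative control and baseline.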

A short description of assay [10]: CCTE_Mundy_HCI_hNP1_Casp3_7: CCTE's Caspase-Glo 3/7 Assay in human neuroprogenitor cells for Apoptosis, Mundy Lab (AID 2284240). A digest of the protocol:
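Luminescent caspase-3/7 readout, 26.5 h post-dose, in human neural progenitor cells from WA09 embryonic stem cells. Cells grew 40–44 h at 37 °C, 5% CO2 before chemical addition. Activity analysed as signal increase over DMSO baseline.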

Assay [11] is described as follows: CCTE_Mundy_HCI_Cortical_Synap_Neur_Matur_NeuronCount: CCTE's Synaptogenesis and Neurite Maturation Assay in rat cortical cells for Neuron Count, Mundy Lab (AID 2284242; active = hit-call score of the fitted dose curve at least 0.9, where 1 is the maximum;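 as to AC50: hits reduce neuron count versus DMSO baseline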). A digest of the protocol:
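Neuron counts come from automated high-content imaging of Hoechst nuclei and MAP2/synaptophysin immunostaining at DIV 12, with loss of signal judged against DMSO. Cultures of rat cortical cells had glial growth arrested by AraC at DIV 5; chemical exposure began DIV 7.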

Read-out in assay [12]: Monokine induced gamma interferon (MIG), CXCL9 (gene 4283)
Put plainly: BSK_KF3CT_MIG: BioMAP Diversity Plus: KF3CT Assay for Monokine induced gamma interferon (MIG) Biomarker Activity (AID 2284248). Particulars: primary human keratinocytes with fibroblasts. The gist of the method: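 Human keratinocyte–foreskin fibroblast co-culture; MIG measured by ELISA 24 h after chemical dosing, fitted upward versus DMSO. Cytotoxicity was assessed in parallel cultures by SRB total-protein staining read at 560 nm.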

Read-out in assay [13]: Vascular cell adhesion molecule 1 (VCAM1), VCAM1 (gene 7412)
Put plainly: BSK_BF4T_VCAM1: BioMAP Diversity Plus: BF4T Assay for Vascular cell adhesion molecule 1 (VCAM1) Biomarker Activity (AID 2284249). Particulars: primary human bronchial epithelial cells with fibroblasts. The gist of the method:
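Cell-surface VCAM-1 quantified by ELISA after 24 h chemical exposure of human bronchial epithelial/dermal fibroblast co-cultures, with SRB staining in parallel wells for cytotoxicity; DMSO baseline, positive-direction fitting.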

Read-out in assay [14]: Collagen I, COL1A1 (gene 1277)
Put plainly: BSK_hDFCGF_CollagenI: BioMAP Diversity Plus: hDFCGF Assay for Collagen I Biomarker Activity (AID 2284250). Particulars: primary human foreskin fibroblasts. The gist of the method: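 Collagen I quantified by ELISA 24 h after chemical dosing of human dermal fibroblast primary cells, with parallel SRB staining (0.1%, TCA-fixed, 560 nm) for overt cytotoxicity.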

Read-out in assay [15]: Interferon-inducible T-cell alpha chemoattractant (ITAC), CXCL11 (gene 6373)
The assay is described as follows: BSK_hDFCGF_ITAC: BioMAP Diversity Plus: hDFCGF Assay for Interferon-inducible T-cell alpha chemoattractant (ITAC) Biomarker Activity (AID 2284251). Particulars: primary human foreskin fibroblasts. A digest of the protocol:
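Measured by ELISA, the chemokine level serves as the endpoint in human skin fibroblast primary cultures 24 h after compound addition. Increases relative to DMSO-treated wells define activity.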

Read-out in assay [16]: Plasminogen activator inhibitor-1 (PAI1), SERPINE1 (gene 5054)
The assay is described as follows: BSK_KF3CT_PAI1: BioMAP Diversity Plus: KF3CT Assay for Plasminogen activator inhibitor-1 (PAI1) Biomarker Activity (AID 2284252). Particulars: primary human keratinocytes with fibroblasts. The gist of the method:
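PAI-1 levels quantified by ELISA after 24 h compound exposure of primary human skin keratinocytes co-cultured with fibroblasts. Activity is the gain relative to DMSO; cytotoxicity tracked in parallel cultures via SRB staining.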

Read-out in assay [17]: Monocyte Chemoattractant Protein-1 (MCP1), CCL2 (gene 6347)
Put plainly: BSK_IMphg_MCP1: BioMAP Diversity Plus: IMphg Assay for Monocyte Chemoattractant Protein-1 (MCP1) Biomarker Activity (AID 2284253). The settings on record: primary human endothelial cells with macrophages. A digest of the protocol: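 ELISA readout of MCP-1 at 24 hours in IMphg co-cultures of venular endothelial cells and macrophages, normalised to DMSO; parallel cultures stained with sulforhodamine B for overt cytotoxicity.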

Read-out in assay [18]: Interleukin-8 (IL8), CXCL8 (gene 3576)
The assay is described as follows: BSK_KF3CT_IL8: BioMAP Diversity Plus: KF3CT Assay for Interleukin-8 (IL8) Biomarker Activity (AID 2284254). Particulars: primary human keratinocytes with fibroblasts. A digest of the protocol:
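Human keratinocyte/foreskin fibroblast co-culture dosed 24 h; IL-8 measured by ELISA relative to DMSO. Parallel cultures stained with SRB for total protein to flag cytotoxicity.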

Read-out in assay [19]: Macrophage Inflammatory Protein-1 Alpha (MIP1a), CCL3 (gene 6348)
Put plainly: BSK_IMphg_MIP1a: BioMAP Diversity Plus: IMphg Assay for Macrophage Inflammatory Protein-1 Alpha (MIP1a) Biomarker Activity (AID 2284255). Particulars: primary human endothelial cells with macrophages. The gist of the method: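 MIP-1a protein levels were quantified by ELISA after 24 h treatment of human endothelial cell–macrophage co-cultures, compared with DMSO. Parallel cultures were fixed with TCA and stained with 0.1% SRB to gauge overt cytotoxicity.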

Assay [20] is described as follows: CCTE_Mundy_HCI_hNP1_CellTiter: CCTE's Cell Titer-Glo 2 Assay in human neuroprogenitor cells for Viability, Mundy Lab (AID 2284241; active = hit-call score of the fitted dose curve at least 0.9, where 1 is the maximum;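 as to AC50: a hit is a drop in ATP luminescence versus DMSO meaning reduced viability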). The gist of the method:
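Viability read as luminescent ATP content (CellTiter-Glo, 30 min room temperature) twenty-four hours after dosing, relative to DMSO. Cells: WA09-derived hNP1 neuroprogenitors on poly-L-ornithine/laminin, plated 40 to 44 hours before chemical.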
(ATP-based viability assays read luminescence as a measure of living cells.)

Take `ClC1C(Cl)C(Cl)C(Cl)C(Cl)C1Cl` (stereo not given): the half-maximal activity concentration (AC50) (commonly the midpoint of the concentration-response curve, whichever way the signal moves) in assay [1] is 25.5 µM (active); in assay [2], 30.3 µM (active); in [3] it was 20 µM (active); in [4] it was 28.5 µM (active); in [5], 31.9 µM (active); in [8] it was 0.295 µM (active). In addition, the outcome in [1], in assay [2], in assay [3], in assay [4], in [5] and in [6] was inactive. The outcome in assay [7] and in [8] was inactive.

Regarding `O=C(O)C(F)(F)C(F)(F)C(F)(F)C(F)(F)C(F)(F)C(F)(F)C(F)(F)F`, the call in assay [9], in assay [1], in assay [2], in assay [10], in assay [11] and in assay [3] was inactive. In addition, the result in assay [4], in assay [5], in assay [6], in assay [12], in assay [13] and in [14] was inactive. Also, the outcome in [15], in assay [16], in [17], in [18], in assay [19] and in assay [8] was inactive. Moreover, the AC50 in assay [7] was 31.6 µM (active) [middle of 4 runs].

On to `COP(=O)(OC)OC=C(Cl)Cl`, for which the half-maximal activity concentration (AC50) was 70 µM (active) in assay [9] and 81.4 µM (active) in [11]. The molecule was classed as inactive in [9], in assay [10] and in [20].

Turning to `CC[C@H](C)[C@H]1O[C@]2(C=C[C@@H]1C)C[C@@H]1C[C@@H](C/C=C(\C)[C@@H](O[C@H]3C[C@H](OC)[C@@H](O[C@H]4C[C@H](OC)[C@@H](O)[C@H](C)O4)[C@H](C)O3)[C@@H](C)/C=C/C=C3\CO[C@@H]4[C@H](O)C(C)=C[C@@H](C(=O)O1)[C@]34O)O2` (tested in a mixture with another compound), the AC50 in [9] was 8.26 µM (active); in [10], 3.64 µM (active); in [20], 3.34 µM (active); in assay [11], 1.55 µM (active).

Consider `O=C(O)COc1ccc(Cl)cc1Cl`, for which the result in assay [9], in [10] and in assay [20] was inactive.
